# Shown are actives, neighbours in structure and some others; about 17% of the full set was active somewhere.
# HT1080NT lethal = kills 2HG-producing HT-1080-NT fibrosarcoma cells. HT-1080-NT fibrosarcoma viability, CellTiter-Glo ATP luminescence, 48 h. Potency, µM (top dose mostly 46.1 µM), inactives show at the top dose activity, negative = less viability, hits mostly cytotoxic. hit rate 1.6% among 360,000. AID 686970;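 also: NT is the 2HG producing partner of a matched IDH1 knockdown line; 0% = DMSO-treated cells and -100% = media-only wells without cells; nearly all actives have a fitted effect of over 55% in size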
#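 Toxicity toward the 2HG-producing NT line was scored as %Activity, normalised to DMSO and no-cell wells, from CellTiter-Glo luminescence after 48 hours' treatment.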
# HT1080 IDH1KD tx = HT-1080 IDH1 knockdown cell toxicity (counter line); hit rate 2% among 360,000; Potency, µM (titrated, usually from 46.1 µM), for the others: top-dose activity, negative = toxicity, actives largely listed as cytotoxic; HT-1080 IDH1 knockdown viability, ATP luminescence, 48 h;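 also: 0% = DMSO wells and -100% = cell-free medium wells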
#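 Knockdown cells (IDH1KD HT-1080) received compounds 2 h after plating at 750 cells/well and were kept 48 h at 37 °C in 5% FBS RPMI. A CellTiter-Glo luminescence read gave % activity for curve fitting.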
# TGFb inhibitor = TGF-b pathway inhibition; HepG2 CAGA-GFP TGF-b/SMAD3 reporter, GFP fluorescence, 18 h; TGF-beta stimulated, 500 pg/mL final; Potency, µM (highest dose often 46.1 µM), for inactives: at the top dose activity, negative = inhibition, most hits filed as inhibitors; hit rate 1.2% among 410,000; AID 588855; also: % is scaled to controls: 0 for no effect and ±100 for the full control effect; nearly all actives have a fitted effect of over 65% in size
#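 Smad-responsive CAGA-GFP expression was quantified in HEPG2 cells exposed to compounds and 500 pg/mL final TGF-beta for 18 h at 37 degrees C; unstimulated wells defined full inhibition.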
# DT40 TDP1 CPT = DT40-hTDP1 cell growth loss with CPT; hit rate 12% among 420,000; Potency, µM (top dose mostly 46.2 µM), inactives show at the highest dose activity change, negative = growth inhibition, actives largely listed as inhibitors; chicken DT40 Tdp1-/-;hTDP1 cells + 20 nM CPT, ATP luminescence, 48 h; also: % is scaled to controls: 0 for no effect and ±100 for the full control effect; nearly all actives have a fitted effect of over 55% in size
#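 Chicken DT40 Tdp1-/- cells stably complemented with human TDP1 were seeded at 400 cells/well in medium containing 20 nM camptothecin, exposed to pin-transferred compounds, and grown at 37 °C for at least 48 hr. Viability was read as ATP luminescence.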
# TDP1 cell noCPT = qHTS for Inhibitors of human tyrosyl-DNA phosphodiesterase 1 (TDP1): qHTS in cells in absence of CPT. DT40 Tdp1-/- hTDP1 cells, no CPT, ATP luminescence, 48 h. Potency, µM (doses to about 46.2 µM), without a hit: top-dose activity change, negative = growth inhibition, usual class: inhibitors. hit rate 15% among 420,000; also: % is scaled to controls: 0 for no effect and ±100 for the full control effect; nearly all actives have a fitted effect of over 55% in size
#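 DT40 Tdp1-/-;hTDP1 cells, no CPT (DMSO vehicle only), 400 cells/well; compounds pin-transferred; ≥48 hr, 37 °C; CellTiter-Glo 30 min RT dark, luminescence read.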
# HepG2 tox = HepG2 cytotoxicity, counter-screen for TGF-b inhibitors; HepG2 CAGA-GFP viability, ATP luminescence, 18 h; Potency, µM (doses to about 46.1 µM), inactives show top-dose activity change, negative = cytotoxicity, most hits filed as cytotoxic; hit rate 0.76% among 410,000; AID 588856
#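 HepG2 CAGA-GFP cells (1000/well, DMEM with 1% FBS) received compound, then TGF-beta at 500 pg/mL final, and were incubated 18 hours at 37 degrees C. Viability was read by CellTiter-Glo luminescence. Media-only wells were set as complete cell-killing and DMSO as no toxicity.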
# Numbers without * were called inactive; ? = inconclusive; · = no result shown; [ ] = another dose, or the depositor's remark. Calls follow the shape of the dose curve; as a rule, active = well fitted curve in the direction sought with a large enough effect; inconclusive = small, poorly fitted or top-dose-only effect, or another doubt; inactive = no such curve, though single readings can be large; an effect the other way counts as inactive or inconclusive. Potency is read from the fitted curve at half-maximal effect.
SMILES,HT1080NT lethal,HT1080 IDH1KD tx,TGFb inhibitor,DT40 TDP1 CPT,TDP1 cell noCPT,HepG2 tox
CCN(CC)C1=NC=CC(c2ccccc2)=CC1C (centres undefined),2%,-1%,-4%,-5%,-10%,2%
CCOC(=O)[C@]12CCC=C1N(CCC1=CCCCC1)C(=O)[C@H](CC(=O)NCc1cccs1)C2,10%,3%,·,?,?,·
O=C1NC(=S)/C(=C\c2ccc(-c3ccccc3Cl)o2)S1,?,?,?,23µM*,13µM*,-24%
Cc1ccc(NC(=O)c2ccc(OC(=O)COc3ccc(Cl)cc3C)cc2)cc1,13%,11%,-6%,3%,11%,-6%
O=C(COc1ccc(Cl)cc1)Nc1ncc([N+](=O)[O-])s1,?,?,?,26µM*,23µM*,-30%
O=C1Nc2cc(C(=O)NCCCN3CCCC3)ccc2S/C1=C/c1ccccc1F,8%,4%,?,18µM*,?,-73%
Cn1c(=O)c2cc(C(=O)N3CCN(c4ccc(Cl)cc4)CC3)sc2c2ccccc21,·,·,2%,?,?,3%
COc1ccccc1Nc1c2c(nc3ccc(NC(=O)/C=C/c4cccc(OC)c4OC)cc13)CCCC2,·,·,?,3.3µM*,4.1µM*,-75%
O=c1[nH]c(-c2ccccc2O)nc2ccccc12,·,·,·,5%[9.04 µM],-13%[9.04 µM],·
COC(=O)[C@]12CCCCC=C1N(Cc1ccc3c(c1)OCO3)C(=O)[C@H](CC(=O)NCc1cccc3ccccc13)C2,?,-19%,·,?,?,·
Cn1ccsc1=NC(=O)c1ccc(S(C)(=O)=O)c([N+](=O)[O-])c1,-16%,?,?,4.6µM*,4.6µM*,-38%
COc1cc(CN2CCOc3ccc(CN4CCC(Oc5cccnc5)CC4)cc3C2)ccc1F,·,·,·,?,21µM*,·
Cc1ccccc1CCN1CCCC(CN(C)C(=O)C(=O)c2ccco2)C1 (centres undefined),-5%,-3%,-21%,-4%,-20%,-32%
COc1ccc(-c2cn3c(n2)sc2cc(C(=O)Nc4cccc(OC)c4)ccc23)cc1,·,·,?,?,?,-35%
Clc1ccc(/C=N/Nc2ncnc3ccccc23)cc1Cl,-2%,-18%,?,21µM*,21µM*,-33%
CC(c1ccccc1)C1CC(=O)N(CC(=O)O)C1=O (centres undefined),-2%,-3%,3%,3%,1%,0%
OC(c1cc(C(F)(F)F)nc2c(Cl)cc(Cl)cc12)C1CCCCN1 (centres undefined),?,?,?,18µM*,?,-118%
COc1ccc(/C=C/C(=O)c2ccc(NC(=O)c3cccs3)cc2)cc1OC,?,-26%,0%,18µM*,23µM*,-41%
CCCNC(=O)C1CCC(Cn2c(=O)c3sccc3n(CC(=O)N3CCCC(C)C3)c2=O)CC1 (centres undefined),·,·,5%,-21%,-7%,0%
CCCCNc1nc(-c2ccccc2)c(C(=O)OCC)cc1C#N,?,?,?,?,23µM*,-2%
COC(=O)c1ccccc1NC(=O)C1CCN(C(=O)c2ccc(OC)cc2)CC1,22%,15%,-5%,-3%,-3%,0%
COc1cccc(C2CC(c3ccc(Cl)cc3Cl)Nc3nc(N)nn32)c1 (centres undefined),-16%,-17%,-10%,?,23µM*,-63%
COc1ccccc1CNC(=O)COc1cc2c(c3oc(=O)cc(C)c13)CCC(C)(C)O2,-1%,-14%,-17%,23µM*,23µM*,-14%
Nc1nc2c(ncn2C2OC(COC(=O)c3ccccc3)C(OC(=O)c3ccccc3)C2OC(=O)c2ccccc2)c(=O)[nH]1 (centres undefined),·,·,·,?,21µM*,·
Cc1cc(/C=N/NC(=O)C(=O)NCc2ccccn2)c(C)n1-c1cccc(Br)c1,-14%,-13%,?,?,?,-27%
SMILES,HT1080NT lethal,HT1080 IDH1KD tx,TGFb inhibitor,DT40 TDP1 CPT,TDP1 cell noCPT,HepG2 tox
CC1C(=O)N(Cc2cn(Cc3ccco3)nn2)CCS(=O)(=O)N1Cc1ccc(-c2ccc(Cl)cc2)cc1 (centres undefined),-19%,-26%,?,18µM*,13µM*,-43%
CC(=O)N(Cc1cccnc1)c1nc2ccc(F)cc2s1,·,·,-4%,-9%,-7%,-5%
COc1ccc(NC(=O)Cn2cnc3c(nc4n3CCCCC4)c2=O)cc1Cl,·,·,-2%,-18%,-17%,-2%
Cc1cccc(CNC(=O)Cc2ccc(NC(=O)N3CCCCc4ccccc43)cc2)c1,·,·,?,?,16µM*,-36%
CCC(C)Sc1ccc([C@@H]2[C@@H]3C(=O)N(CC)C(=O)[C@@H]3[C@]3(C(=O)OC)CCCCN23)cc1 (some centres undefined),0%,20%,-14%,?,21µM*,-10%
CCN(CC)S(=O)(=O)c1ccc(NC(=O)[C@H](CCSC)N2Cc3ccccc3C2=O)cc1,·,·,?,?,23µM*,-35%
COc1ccccc1CN(C)C(=O)c1cc(-c2cc(OC)c(OC)c(OC)c2)nc2ccccc12,15µM*,18µM*,-31%,23µM*,10µM*,-8%
COC(=O)c1c(C(=O)OC)c(-c2ccc(Cl)c(Cl)c2)n2c1CCC2,-11%,-5%,-22%,21µM*,?,-46%
CC(C)(C)OC(=O)NCCCCCNC(=O)c1[nH]cnc1C(=O)Nc1ccccc1,-11%,-11%,?,?,15µM*,-28%
Cc1c(C(N)=O)sc2nc(-c3ccccc3)cn12,17%,13%,0%,-3%,-7%,-7%
O=C(N/N=C/c1ccsc1)c1c[nH]c2ccccc12,-3%,3%,15%,-15%,-19%,0%
CC(=O)c1ccc(-c2ccc(C(=O)N(C)Cc3nc4ccccc4c(=O)[nH]3)o2)cc1,-6%,-12%,-26%,?,23µM*,-19%
COc1ccccc1N1CCN(C(=O)C2c3ccccc3Oc3ccccc32)CC1,4.1µM*,1.8µM*,?,2.9µM*,2.9µM*,0%
CCn1c(SCC(=O)Nc2cccc(OC)c2)nc2c(c1=O)SCC2,-2%,0%,0%,4%,7%,0%
CC1=CCC2C(=O)N(c3ccc(C(=O)N4CCCCCC4)cc3)C(=O)C2C1 (centres undefined),2%,11%,10%,?,?,6%
CCOC(=O)Cc1[nH]nc2c1C(C1C=CCCC1)C(C#N)=C(N)O2 (centres undefined),?,21µM*,?,?,23µM*,20µM*

# Screening data deposited in PubChem BioAssay by National Center for Advancing Translational Sciences (NCATS).
